Where “and” joins values, the source holds several entries; their conditions need not be identical. Equal entries are not always repeated. Out of some 5,500 compounds screened, about 2,000 (36%) were called active. Inconclusive results (about 18%) are left out. No stated cut-off is given here; in the data, active means normalized growth mostly below about 0.91 (no sharp cut-off); inconclusive means no clear call, values can overlap the other calls; inactive means mostly above about 0.92. The list shows a part of the results.
Experiment: chemical genetic growth profiling, strain panel (AID 1159580);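 further: tested at 20 µM; growth read once vehicle control cultures reached saturation at 30 °C; 1 = growth at the plate median or of vehicle wells; lower values mean less growth of the strain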
Details: S. cerevisiae deletion strains, growth OD

Measured: normalized growth

C=C1C[C@]23C[C@@]1(O)CC[C@H]2[C@@]12C=C[C@H](O)[C@@](C)(C(=O)O1)[C@H]2[C@@H]3C(=O)O
inactive: locus YAL013W, strain DEP1, active compounds read low 0.998 | locus YAL021C, strain ccr4, active compounds read low 0.976 | locus YAL026C, strain drs2, active compounds read low 1.04 | locus YAL030W, strain snc1, active compounds read low 1.03 | locus YBL061C, strain skt5, active compounds read low 1.02 | locus YBR009C, strain hhf1, active compounds read low 1.02 | locus YBR021W, strain FUR4, active compounds read low 1.01 | locus YBR023C, strain chs3, active compounds read low 1.02 | locus YBR171W, strain sec66, active compounds read low 1.03 | locus YBR229C, strain ROT2, active compounds read low 0.956 | locus YBR231C, strain swc5, active compounds read low 1.03 | locus YBR279W, strain paf1, active compounds read low 1.02 | locus YCL011C, strain gbp2, active compounds read low 1.03 | locus YCL016C, strain dcc1, active compounds read low 0.997 | locus YCL029C, strain bik1, active compounds read low 0.984 | locus YCL069W, strain vba3, active compounds read low 1.03 | locus YCR088W, strain abp1, active compounds read low 1.02 | locus YDL005C, strain med2, active compounds read low 1.03 | locus YDL035C, strain GPR1, active compounds read low 0.982 | locus YDL040C, strain nat1, active compounds read low 1.03 | locus YDL074C, strain BRE1, active compounds read low 1.02 | locus YDL101C, strain DUN1, active compounds read low 0.999 | locus YDL134C, strain PPH21, active compounds read low 1.03 | locus YDL185W, strain tfp1, active compounds read low 0.978 | locus YDL192W, strain arf1, active compounds read low 0.986 | locus YDR001C, strain nth1, active compounds read low 1.03 | locus YDR069C, strain doa4, active compounds read low 1.03 | locus YDR101C, strain arx1, active compounds read low 0.967 | locus YDR137W, strain rgp1, active compounds read low 1.03 | locus YDR150W, strain NUM1, active compounds read low 0.996 | locus YDR159W, strain sac3, active compounds read low 1.04 | locus YDR162C, strain NBP2, active compounds read low 0.976 | locus YDR195W, strain ref2 1 | locus YDR297W, strain sur2, active compounds read low 1.02 | locus YDR318W, strain mcm21, active compounds read low 0.984 | locus YDR334W, strain swr1, active compounds read low 1.02 | locus YDR335W, strain msn5, active compounds read low 1.02 | locus YDR388W, active compounds read low 0.998 | locus YDR392W, strain spt3, active compounds read low 0.885 | locus YDR502C, strain sam2, active compounds read low 1.03 | locus YEL003W, strain gim4, active compounds read low 1.02 | locus YEL037C, strain rad23, active compounds read low 1.02 | locus YEL061C, strain CIN8 (second series), active compounds read low 1.02 | locus YEL061C, strain CIN8, active compounds read low 1 | locus YER015W, strain faa2, active compounds read low 1.02 | locus YER016W, strain bim1, active compounds read low 1.03 | locus YER110C, active compounds read low 0.98 | locus YER111C, strain swi4, active compounds read low 1 | locus YER155C, strain BEM2 (second series), active compounds read low 1 | locus YER155C, strain BEM2, active compounds read low 0.991 | locus YER167W, strain BCK2, active compounds read low 0.989 | locus YFR010W, strain ubp6, active compounds read low 1.03 | locus YGL078C, strain dbp3, active compounds read low 1.02 | locus YGL086W, strain mad1, active compounds read low 1.01 | locus YGL167C, strain pmr1, active compounds read low 1.03 | locus YGL173C, strain kem1, active compounds read low 1.05 | locus YGL227W, strain vid30, active compounds read low 1.02 | locus YGL240W, strain doc1, active compounds read low 1.02 | locus YGL248W, strain PDE1, active compounds read low 1.01 | locus YGL253W, strain hxk2, active compounds read low 1.05 | locus YGR135W, strain pre9, active compounds read low 1.07 | locus YGR252W, strain gcn5, active compounds read low 1.05 | locus YHR013C, strain ard1, active compounds read low 1.02 | locus YHR027C, strain rpn1, active compounds read low 1.03 | locus YHR030C, strain SLT2, active compounds read low 0.996 and 1 | locus YHR079C, strain IRE1 (second series), active compounds read low 0.998 | locus YHR079C, strain IRE1, active compounds read low 0.998 | locus YHR094C, strain hxt1, active compounds read low 0.991 | locus YHR129C, strain ARP1, active compounds read low 0.998 | locus YHR142W, strain chs7, active compounds read low 1.04 | locus YHR200W, strain rpn10, active compounds read low 1.01 | locus YIL066C, strain RNR3, active compounds read low 0.98 | locus YIL073C, strain SPO22, active compounds read low 1.07 | locus YIL125W, strain kgd1, active compounds read low 1 | locus YIR030C, strain dcg1, active compounds read low 0.994 | locus YJL092W, strain hpr5, active compounds read low 1.02 | locus YJL095W, strain BCK1 (second series), active compounds read low 1.02 | locus YJL095W, strain BCK1, active compounds read low 1.06 and 1.01 | locus YJL115W, strain asf1, active compounds read low 1.02 | locus YJL129C, strain trk1, active compounds read low 1.04 | locus YJL134W, strain LCB3, active compounds read low 0.99 | locus YJL154C, strain vps35, active compounds read low 1.03 | locus YJL164C, strain tpk1, active compounds read low 1.01 | locus YJL166W, strain qcr8, active compounds read low 1.03 | locus YJL168C, strain set2, active compounds read low 1.01 | locus YJL187C, strain SWE1 (second series), active compounds read low 1.01 | locus YJL187C, strain SWE1, active compounds read low 1.03 | locus YJR043C, strain POL32, active compounds read low 0.96 | locus YJR066W, strain TOR1, active compounds read low 0.962 | locus YKL009W, strain mrt4, active compounds read low 1.03 | locus YKL068W, active compounds read low 1 | locus YKL085W, strain MDH1 (second series), active compounds read low 0.99 | locus YKL085W, strain MDH1, active compounds read low 0.99 | locus YKL160W, strain elf1, active compounds read low 0.998 | locus YKR001C, strain vps1, active compounds read low 1.01 | locus YKR026C, strain gcn3, active compounds read low 1.02 | locus YKR091W, strain srl3, active compounds read low 1.03 | locus YLL001W, strain dnm1, active compounds read low 0.986 | locus YLL026W, active compounds read low 1.02 | locus YLL041C, strain sdh2, active compounds read low 1.02 | locus YLR027C, strain aat2, active compounds read low 1.03 | locus YLR039C, strain RIC1, active compounds read low 0.989 | locus YLR058C, strain SHM2, active compounds read low 0.98 | locus YLR102C, strain apc9, active compounds read low 0.995 | locus YLR113W, strain HOG1, active compounds read low 0.998 | locus YLR221C, strain rsa3, active compounds read low 1.04 | locus YLR258W, strain gsy2, active compounds read low 1.02 | locus YLR262C, strain YPT6 (second series), active compounds read low 1.03 | locus YLR268W, strain sec22, active compounds read low 0.97 | locus YLR320W, strain mms22, active compounds read low 1.05 | locus YLR342W, strain FKS1, active compounds read low 1.03 | locus YLR357W, strain rsc2, active compounds read low 0.994 | locus YLR370C, strain arc18, active compounds read low 1.02 | locus YLR371W, strain rom2, active compounds read low 0.992 | locus YLR384C, strain iki3, active compounds read low 1.04 | locus YLR418C, strain cdc73, active compounds read low 1.09 | locus YML016C, strain PPZ1, active compounds read low 0.984 | locus YML032C, strain rad52, active compounds read low 0.984 | locus YML120C, strain ndi1, active compounds read low 1.01 | locus YML124C, strain tub3, active compounds read low 0.984 | locus YMR058W, strain fet3, active compounds read low 1.03 | locus YMR078C, strain ctf18, active compounds read low 0.999 | locus YMR125W, strain sto1, active compounds read low 1.01 | locus YMR129W, active compounds read low 1.02 | locus YMR205C, strain PFK2, active compounds read low 1.02 | locus YMR223W, strain ubp8, active compounds read low 1.01 | locus YMR231W, strain pep5, active compounds read low 1.01 | locus YMR263W, strain SAP30, active compounds read low 0.994 | locus YMR307W, strain GAS1, active compounds read low 0.969 | locus YNL067W, strain RPL9B, active compounds read low 1 | locus YNL071W, strain lat1, active compounds read low 1.02 | locus YNL128W, strain TEP1, active compounds read low 0.976 | locus YNL153C, strain GIM3, active compounds read low 1.02 | locus YNL183C, strain NPR1, active compounds read low 0.958 | locus YNL209W, strain ssb2, active compounds read low 1.03 | locus YNL233W, strain BNI4, active compounds read low 1.04 | locus YNL248C, strain rpa49, active compounds read low 1.05 | locus YNL250W, strain rad50, active compounds read low 0.998 | locus YNL271C, strain bni1, active compounds read low 0.982 | locus YNL298W, strain CLA4, active compounds read low 0.987 | locus YNL307C, strain MCK1, active compounds read low 1.01 | locus YNL322C, strain KRE1 (second series), active compounds read low 1 | locus YNR049C, strain mso1, active compounds read low 1.02 | locus YNR052C, strain pop2, active compounds read low 1.03 | locus YOL006C, strain TOP1, active compounds read low 0.967 | locus YOL012C, strain htz1 1.07 | locus YOL147C, strain pex11, active compounds read low 0.99 | locus YOR001W, strain rrp6, active compounds read low 1.04 | locus YOR061W, strain CKA2, active compounds read low 0.962 | locus YOR069W, strain VPS5, active compounds read low 0.996 | locus YOR070C, strain gyp1, active compounds read low 1.01 | locus YOR080W, strain dia2, active compounds read low 1 | locus YOR083W, strain WHI5, active compounds read low 0.997 | locus YOR106W, strain vam3, active compounds read low 0.982 | locus YOR136W, strain idh2, active compounds read low 0.989 | locus YOR144C, strain elg1, active compounds read low 0.991 | locus YOR184W, strain ser1, active compounds read low 0.954 | locus YOR231W, strain MKK1, active compounds read low 0.98 | locus YOR265W, strain rbl2, active compounds read low 1.02 | locus YOR270C, strain vph1, active compounds read low 1.11 | locus YOR290C, strain snf2, active compounds read low 0.985 | locus YOR316C, strain cot1, active compounds read low 0.984 | locus YPL051W, strain arl3, active compounds read low 0.992 | locus YPL078C, strain atp4, active compounds read low 0.995 | locus YPL106C, strain sse1, active compounds read low 0.993 | locus YPL240C, strain hsp82, active compounds read low 1.01 | locus YPL241C, strain CIN2, active compounds read low 0.997 | locus YPL256C, strain CLN2, active compounds read low 0.992 | locus YPR119W, strain clb2, active compounds read low 1.01 | locus YPR141C, strain kar3, active compounds read low 0.981 | locus YPR163C, strain tif3, active compounds read low 0.989 | locus YPR167C, strain met16, active compounds read low 1.01 | strain wtn01, active compounds read low 0.974

Reference: PubChem BioAssay AID1159580 (chemical genetic matrix, 2015)
